The supplement of paper PMC12350171
Where a name gives a salt, the structure may show the parent alone. Unmarked numbers belong to inactive results.

Legend:
Conditions in all cases: 20 µM
[1] = system: Salmonella enterica typhimurium; experiment: growth AUC normalised to DMSO control (fraction of control); higher = less growth inhibition, active = hit call of the paper
Outline: (§1)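 Pathogens passaged twice anaerobically were inoculated at a starting OD578 of 0.01 into pre-reduced mGAM plates with drug at 20 μM and 1% DMSO, sealed with breathable membranes. Haemophilus parainfluenzae medium was supplemented with hemin and NAD. OD578 was read hourly for 24 h, with three biological replicates. Growth-curve AUC was computed by the trapezoidal rule up to the exponential-to-stationary transition and normalised to DMSO controls on the same plate.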

[2] = system: Shigella flexneri; experiment: as above
Outline: as §1

[3] = system: Vibrio cholerae; experiment: as above
Outline: as §1

[4] = system: Yersinia pseudotuberculosis; experiment: as above
Outline: as §1

[5] = system: P. vulgatus RND KO; experiment: growth AUC normalised to DMSO control (median) (fraction of control); higher = less growth inhibition, active = hit call of the paper
Outline: (§2)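 Area under the growth curve, calculated by the trapezoidal rule up to entry into stationary phase, was normalised to vehicle wells on the same plate. Strains had been passaged twice overnight without oxygen and then grown in mGAM in 96-well plates from OD578 0.01, each with an approved-drug library compound at 20 μM in 1% DMSO. OD578 was read hourly over 24 h in an anaerobic incubator, and the median of three biological replicates is given.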

[6] = system: P. vulgatus WT; experiment: as above
Outline: as §2

[7] = system: S. enterica typhimurium WT; experiment: as above
Outline: as §2

[8] = system: S. enterica typhimurium tolC KO; experiment: as above
Outline: as §2
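Throughout, for growth AUC normalised to DMSO control (median): active when median AUC fell below 0.1.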

| Structure (SMILES) | growth AUC normalised to DMSO control [1] | growth AUC normalised to DMSO control [2] | growth AUC normalised to DMSO control [3] | growth AUC normalised to DMSO control [4] | growth AUC normalised to DMSO control [5] | growth AUC normalised to DMSO control [6] | growth AUC normalised to DMSO control [7] | growth AUC normalised to DMSO control [8] |
| --- | --- | --- | --- | --- | --- | --- | --- | --- |
| CN(C)CCOC(c1ccccc1)c1ccccc1.Cn1c(=O)c2[nH]c(Cl)nc2n(C)c1=O [Dimenhydrinate] | 0.975 | 0.984 | 0.933 | 0.982 | 1.01 | 1 | 0.988 | 0.983 |
| Nc1ccc(S(=O)(=O)Nc2ncccn2)cc1 [Sulfadiazine] | 0.989 | 0.974 | 1 | 0.987 | 0.996 | 0.995 | 0.986 | 1 |
| CCCCCCCN(CC)CCCC(O)c1ccc(NS(C)(=O)=O)cc1 (stereo not drawn) [Ibutilide fumarate] | 0.991 | 0.961 | 0.964 | 0.989 | 1.01 | 0.991 | 0.996 | 1.01 |
| CN(C)CCCN1c2ccccc2Sc2ccc(Cl)cc21 [Chlorpromazine hydrochloride] | 0.996 | 0.983 | 0.877 (active) | 0.985 | 0.924 | 0.903 | 1 | 0.962 |
| NCc1ccc(S(N)(=O)=O)cc1 [Mafenide hydrochloride] | 1 | 0.998 | 1.03 | 0.969 | 0.963 | 0.815 | 1.01 | 1 |
| CCN(CC)CCOC(=O)c1ccc(N)cc1 [Procaine hydrochloride] | 1 | 0.992 | 1.01 | 1 | 1.02 | 0.989 | 0.992 | 0.998 |
| CCn1cc(C(=O)O)c(=O)c2cc(F)c(N3CCNCC3)cc21 [Norfloxacin] | 0.00731 (active) | 0.0176 (active) | 0.0427 (active) | 0.0323 (active) | 0.922 | 0.865 | 0.00734 (active) | 0.0069 (active) |
| CC[C@H](C)[C@H](N)C1=N[C@H](C(=O)N[C@@H](CC(C)C)C(=O)N[C@H](CCC(=O)O)C(=O)N[C@H](C(=O)N[C@H]2CCCCNC(=O)[C@H](CC(N)=O)NC(=O)[C@@H](CC(=O)O)NC(=O)[C@H](Cc3cnc[nH]3)NC(=O)[C@@H](Cc3ccccc3)NC(=O)[C@H]([C@@H](C)CC)NC(=O)[C@@H](CCCN)NC2=O)[C@@H](C)CC)CS1 [Bacitracin] | 0.996 | 0.98 | 1.15 | 0.976 | 0.137 | 0.104 | 1.01 | 1.01 |
| CC(=O)O[C@]1(C(C)=O)CC[C@H]2[C@@H]3C=C(C)C4=CC(=O)CC[C@@H]4[C@H]3CC[C@@]21C [Nomegestrol acetate] | 0.991 | 1.03 | 1.06 | 1.01 | 0.963 | 1 | 1.03 | 0.94 |
| COc1cc(C(=O)OCCCN2CCCN(CCCOC(=O)c3cc(OC)c(OC)c(OC)c3)CC2)cc(OC)c1OC [Dilazep dihydrochloride] | 1 | 1.03 | 1.01 | 0.989 | 0.993 | 0.989 | 1 | 0.978 |
| C=CCOc1ccccc1OCC(O)CNC(C)C (stereo not drawn) [Oxprenolol hydrochloride] | 0.993 | 1.02 | 1.03 | 1 | 0.998 | 1 | 0.997 | 0.994 |
| CN(C)CCC[C@@]1(c2ccc(F)cc2)OCc2cc(C#N)ccc21 [Escitalopram oxalate] | 1 | 0.991 | 0.976 | 0.99 | 1.01 | 1 | 0.989 | 0.982 |
| O=C(Cn1ccnc1[N+](=O)[O-])NCCO [Etanidazole] | 1.01 | 1.03 | 1.03 | 1.02 | 0.991 | 1.01 | 0.99 | 1.02 |
| CC(C)N1CCN(c2ccc(OCC3COC(Cn4cncn4)(c4ccc(Cl)cc4Cl)O3)cc2)CC1 (stereo not drawn) [Terconazole] | 0.962 | 0.982 | 1 | 0.989 | 1.06 | 1.04 | 1.01 | 0.97 |
| C/C(=C(\CCOP(=O)(O)O)SC(=O)c1ccccc1)N(C=O)Cc1cnc(C)nc1N [Benfotiamine] | 0.997 | 0.982 | 0.996 | 0.988 | 1.02 | 1.03 | 1.01 | 0.999 |
| C[C@@H](O[C@H]1OCCN(Cc2n[nH]c(=O)[nH]2)[C@H]1c1ccc(F)cc1)c1cc(C(F)(F)F)cc(C(F)(F)F)c1 [Aprepitant] | 0.993 | 0.978 | 0.985 | 0.976 | 0.0129 (active) | 0.0137 (active) | 0.994 | 0.997 |

| Structure (SMILES) | growth AUC normalised to DMSO control [1] | growth AUC normalised to DMSO control [2] | growth AUC normalised to DMSO control [3] | growth AUC normalised to DMSO control [4] | growth AUC normalised to DMSO control [5] | growth AUC normalised to DMSO control [6] | growth AUC normalised to DMSO control [7] | growth AUC normalised to DMSO control [8] |
| --- | --- | --- | --- | --- | --- | --- | --- | --- |
| O=S(=O)(O)CCS [Coenzyme M] | 1 | 1.02 | 1.01 | 0.997 | 1.01 | 1.01 | 1.01 | 1 |
| CO[C@@]1(NC(=O)C2SC(=C(C(N)=O)C(=O)O)S2)C(=O)N2C(C(=O)O)=C(CSc3nnnn3C)CS[C@@H]21 (stereo partly drawn) [Cefotetan] | 0.00234 (active) | 0.0192 (active) | 0.186 (active) | 0.0842 (active) | 0.0118 (active) | 0.0068 (active) | 0.00563 (active) | 0.00413 (active) |
| CC(=O)N(O)CCCCCNC(=O)CCC(=O)N(O)CCCCCNC(=O)CCC(=O)N(O)CCCCCN [Deferoxamine mesylate] | 1.03 | 1.03 | 1.03 | 1 | 1.04 | 1.07 | 0.998 | 1 |
| O=C1CCc2ccc(OCCCCN3CCN(c4cccc(Cl)c4Cl)CC3)cc2N1 [Aripiprazole] | 1.02 | 1.03 | 1.02 | 1.01 | 0.889 | 0.891 | 1.01 | 0.92 |
| Cc1noc(NS(=O)(=O)c2ccc(N)cc2)c1C [Sulfisoxazole] | 0.995 | 1 | 1.03 | 0.971 | 1 | 1.05 | 0.997 | 0.98 |
| O=C(O)c1ccccc1OP(=O)(O)O [Fosfosal] | 0.983 | 0.984 | 0.994 | 0.988 | 1 | 1.02 | 1 | 1.01 |
| CC(C)n1c(/C=C/C(O)CC(O)CC(=O)O)c(-c2ccc(F)cc2)c2ccccc21 (stereo not drawn) [Fluvastatin sodium salt] | 0.985 | 0.995 | 0.997 | 0.996 | 1 | 1 | 1 | 0.931 |
| CCC1(C)CC(=O)NC1=O (stereo not drawn) [Ethosuximide] | 1.02 | 1.02 | 1.03 | 0.999 | 1.02 | 1.05 | 1 | 0.963 |
| Nc1ccc(C(=O)O)c(O)c1 [Aminosalicylic acid] | 1.03 | 1.01 | 0.988 | 0.962 | 1.02 | 1 | 1.01 | 1.01 |
| CCN(Cc1ccncc1)C(=O)C(CO)c1ccccc1 (stereo not drawn) [Tropicamide] | 1.01 | 0.987 | 0.995 | 1 | 0.996 | 0.995 | 1.01 | 1 |
| COc1ccc2cc(CCC(C)=O)ccc2c1 [Nabumetone] | 1.03 | 0.998 | 0.929 | 0.999 | 0.99 | 1 | 1 | 0.963 |
| CCN(CC)C(C)CN1c2ccccc2Sc2ccccc21 (stereo not drawn) [Ethopropazine hydrochloride] | 0.972 | 0.999 | 0.918 | 0.995 | 0.272 | 0.246 | 0.993 | 0.951 |
| NC[C@@H]1O[C@H](O[C@H]2[C@@H](O)[C@H](O[C@@H]3[C@@H](O)[C@H](N)C[C@H](N)[C@H]3O[C@H]3O[C@H](CN)[C@@H](O)[C@H](O)[C@H]3N)O[C@@H]2CO)[C@H](N)[C@@H](O)[C@@H]1O [Neomycin sulfate] | 1.01 | 1.04 | 1.05 | 1 | 1.02 | 1.01 | 0.999 | 1.03 |
| NC(=O)OCC(O)COc1ccc(Cl)cc1 (stereo not drawn) [Chlorphensin carbamate] | 1.01 | 1.01 | 1.03 | 1.01 | 0.992 | 0.994 | 1.02 | 0.987 |
| CC=C(C)C(=O)OC1C(OC(C)=O)C2(CO)C(O)CC3(C)C(=CCC4C5(C)CCC(OC6OC(C(=O)O)C(OC7OC(CO)C(O)C(O)C7O)C(O)C6OC6OC(CO)C(O)C(O)C6O)C(C)(CO)C5CCC43C)C2CC1(C)C (stereo not drawn) [Beta-Escin] | 0.997 | 1 | 0.995 | 0.999 | 0.998 | 0.981 | 0.977 | 1 |
